BJeLR viability = BJeLR cell viability loss; AID 1554; 300,000 tested, 0.17% active; BJeLR (HRASV12) viability, CellTiter-Glo ATP luminescence, 48 h; inhibition, % (concentration not given with the values); in the data active = inhibition above about 50%; inconclusive = no clear call, values can overlap the other calls
PfHsp40 yeast = compounds rescuing yeast from Plasmodium falciparum HSP40 toxicity; S. cerevisiae expressing PfHsp40, growth rescue, ATP luminescence; growth rescue, % at 12.5 µM; 340,000 tested, 0.68% active; AID 504582; in the data active = growth rescue above about 28%, passing the limit was not always enough; inconclusive = no clear call, values can overlap the other calls;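 note: yeast W303a lacking pdr1 and pdr3 grown in galactose medium; growth measured after three days at 30 °C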
PrPC surface inh = reduces human prion protein on the cell surface; P04156; cell surface PrPC, TR-FRET read-out; inhibition, % at 13.8 µM; 370,000 tested, 0.43% active; AID 720596; in the data active = inhibition above about 24%; note: 0% = median of the test wells and 100% = reference compound wells
MazEF act = increases E. coli MazEF RNase cleavage of RNA | P0AE70 | FAM/BHQ RNA-DNA oligo cleavage fluorescence, 5 h | activation, % at 20 µM | 350,000 tested, 0.32% active | AID 504720; in the data active = activation above about 50%
Target sequence (P0AE70 whole entry, looked up): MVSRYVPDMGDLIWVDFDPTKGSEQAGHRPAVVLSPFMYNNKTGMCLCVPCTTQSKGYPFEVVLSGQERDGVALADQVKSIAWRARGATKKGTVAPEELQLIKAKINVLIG
DUSP3 inh = inhibitors of human VHR1 phosphatase (DUSP3); P51452; recombinant VHR phosphatase, pNPP absorbance; inhibition, % at 13.3 µM; 290,000 tested, 0.52% active; AID 1654; in the data active = inhibition above about 50%
Target sequence (P51452 whole entry, looked up): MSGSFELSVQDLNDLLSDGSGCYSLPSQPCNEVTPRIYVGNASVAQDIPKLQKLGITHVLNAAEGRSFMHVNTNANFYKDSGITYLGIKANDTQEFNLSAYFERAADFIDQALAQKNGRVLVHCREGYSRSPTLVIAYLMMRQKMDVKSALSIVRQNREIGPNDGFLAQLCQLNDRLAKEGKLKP
PrP 5UTR inh = suppresses PrP 5' UTR mRNA reporter expression; cell-based PrP 5' UTR mRNA reporter, plate reader; inhibition, % (test concentration not listed); 340,000 tested, 0.35% active; AID 488862; in the data active = inhibition above about 52%; note: 0 = median of the neutral control wells
Numbers without * were called inactive; ? = inconclusive; . = no result shown; + = active, no number. Shown are actives, neighbours in structure and some others; about 2.1% of the full set was active somewhere.

SMILES	BJeLR viability	PfHsp40 yeast	PrPC surface inh	MazEF act	DUSP3 inh	PrP 5UTR inh
O=C(O)CC/C(=C\c1ccc2c(c1)OCO2)c1nc2ccccc2s1	-3.9	0.8	-1.7	59.9*	7.4	-2.5
CC1CCCN(c2ccc(C(=O)Nc3cccnc3)cc2[N+](=O)[O-])C1 (configuration not stated)	9.0	5.5	-0.4	9.9	52.5*	-48.4
CCOC(=O)/C(C#N)=N\Nc1cc(Cl)ccc1OC	0.2	0.5	4.6	325.8*	4.3	-27.5
O=C(O)C1Cc2[nH]cnc2C(c2ccc(F)cc2)N1 (configuration not stated)	-9.7	60.6*	0.1	-4.6	16.9	-39.9
Cn1ccsc1=NC(=O)c1ccc([N+](=O)[O-])o1	-3.1	247.5*	-35.1	-0.7	17.9	-20.8
COc1ccccc1CC(=O)Nc1cccc(S(=O)(=O)N2CCOCC2)c1	-4.3	94.1*	2.7	-18.4	-0.2	-5.0
C=CCNC(=S)N1CCC(Cc2ccccc2)CC1	-2.2	90.6*	6.8	1.5	11.0	-7.3
CCOC(=O)[C@@H]1[C@H]2COc3cc(OC)ccc3[C@H]2N2C(=O)N(c3ccc(C(F)(F)F)cc3)C(=O)[C@]12C	.	193.2*	6.1	4.5	.	-2.8
O=C(NCCc1ccc(C(F)(F)F)cc1)C1CCC(=O)N(CCc2cccc(F)c2)C1 (configuration not stated)	-5.1	0.1	0.7	64.1*	10.5	-21.2
COc1ccc(CCNC(=O)c2ccc(-c3ccc([N+](=O)[O-])cc3)o2)cc1OC	-3.7	-0.1	-21.1	59.3*	27.7	-18.9
C[C@H]1[C@H](OC(=O)CCC(=O)NCc2ccc(C(=O)O)cc2)O[C@@H]2O[C@@]3(C)CC[C@H]4[C@H](C)CC[C@@H]1C24OO3	9.4	188.3*	.	1.1	11.3	-17.8
CCc1cc2cccc(C)c2nc1SCC(=O)Nc1cc(C)on1	0.3	-0.7	14.7	21.0	15.8	-59.9
CCN(CC)C(=O)CC[C@H]1CC[C@]2(CCCN(Cc3ccccn3)C2)O1	.	.	1.7	.	.	.
Nc1nc(CSc2nc3ccccc3s2)nc(N2CCOCC2)n1	-5.1	-0.2	7.0	-2.0	53.0*	-20.5
Cc1ccc(Cn2cc(CN(C)S(=O)(=O)c3ccccc3Br)nn2)cc1	.	.	-4.5	.	.	.
O=[N+]([O-])c1ccc(/C=[N+](\[O-])CCO)o1	-1.0	0.0	-12.8	-6.2	53.0*	-15.9
CCc1cccc(C)c1NC(=O)CCCSc1nc2ccccc2s1	-0.3	-1.1	9.1	-1.8	-4.8	-4.7
CCN1CCN(C(c2ccccc2)c2nnnn2Cc2ccc3c(c2)OCO3)CC1 (configuration not stated)	-2.1	0.1	-11.9	12.8	52.2*	-21.1
COC(=O)[C@]12C[C@H](CC(=O)NCCc3ccccc3OC)C(=O)N(Cc3ccccc3)C1=C[C@H](COCc1ccccc1)O[C@@H]2C	.	.	1.4	.	.	.
CC(=O)c1ccc(OC2(C)CCN(Cc3ccc(C)cc3)C2)cc1 (configuration not stated)	.	.	-10.2	.	.	.
Cc1cc(NC(=O)CSc2nnc(CNC(=O)c3c(F)cccc3F)o2)no1	0.2	-1.4	-6.0	-1.9	52.8*	-15.1
CCOc1cc(/C=C2\CN(C)C/C(=C\c3ccc(O)c(OCC)c3)C2=O)ccc1O	61.0*	-1.7	-17.6	-17.3	10.4	-3.2
COc1ccc(NC(=O)c2cccc([N+](=O)[O-])c2)cc1	-2.7	-0.2	-13.3	0.6	1.7	-32.8
O=C1C=C(c2cccs2)C[C@H](c2ccccc2)[C@H]1n1nnc([N+](=O)[O-])n1	82.6*	1.0	-7.7	4.4	-1.6	-39.1
O=c1c2c(-c3ccc(Cl)cc3)csc2ncn1/N=C/c1cccc([N+](=O)[O-])c1O	0.1	280.2*	-1.2	0.4	-24.1	-11.8
SMILES	BJeLR viability	PfHsp40 yeast	PrPC surface inh	MazEF act	DUSP3 inh	PrP 5UTR inh
COc1ccc(CCNC(=O)CSc2nc3[nH]c(=O)cc(O)c3s2)cc1	.	-0.3	-4.0	-7.0	.	1.4
CC(C)NC(=O)c1cc(C2CCCCN2S(=O)(=O)c2ccc(F)cc2F)on1 (configuration not stated)	.	.	-4.3	.	.	.
C[C@H]1CN([C@@H](C)CO)C(=O)Cc2cc(NC(=O)C3CC3)ccc2O[C@H]1CN(C)Cc1ccc(C(=O)O)cc1	.	-0.9	4.3	4.7	.	-12.8
O=C(CSc1ccccn1)N1CCc2ccccc21	9.9	72.1*	-5.8	-5.0	1.2	-116.4
O=C(COc1ccc(-c2nnco2)cc1)NC1CCS(=O)(=O)C1 (configuration not stated)	.	31.3*	5.8	-14.2	.	-11.0
CNc1ncnc2c1ncn2[C@H]1CN(CCOC)C[C@@H](CO)O1	.	.	-1.0	.	.	.
Cc1noc(C)c1CSCC(=O)Nc1nnc(CC(C)C)s1	-1.5	0.2	8.4	-2.4	12.5	-25.1
Nc1ccc2nc(CCCCCCc3nc4ccc(N)cc4[nH]3)[nH]c2c1	.	0.3	1.5	-27.0	38.3	-13.2
CC(=O)c1sc2nc(-c3cccs3)cc(C(F)(F)F)c2c1N	1.7	5.8	-8.9	242.2*	2.9	-13.6
COc1ccc(C(=O)c2sc3nc(-c4ccccc4)ccc3c2N)cc1	.	-1.1	.	-37.2	-10.4	-14.5
CC(C)CCOc1ccc(/C=C2\CCn3c2nc2cc(C(=O)O)ccc2c3=O)cc1	.	-1.0	-5.9	-20.9	56.3*	-9.9
CCOC(=O)[C@H]1[C@H]2COc3ccc(OC)cc3[C@@H]2N2C(=O)[C@H](C)NC(=O)[C@@]12C	.	-0.9	0.7	7.4	.	-10.5
CN(N=Cc1ccc([N+](=O)[O-])cc1)c1ccccn1	.	.	0.7	+	.	.
O=C1C(Cl)=C(Nc2ccccc2O)C(=O)N1CCc1ccccc1	5.6	141.8*	-6.6	-8.0	1.9	-30.9
Cc1ccc(C(=O)N2CCN(c3ncc(C(F)(F)F)cc3Cl)CC2)s1	-2.0	0.6	-2.8	-7.2	17.9	-6.5
O=C(N/N=C/c1ccccn1)c1sc2ccccc2c1Cl	3.3	198.9*	2.1	-7.2	5.1	-11.1
CCN1/C(=C\C(=S)Nc2ccccc2)Sc2ccccc21	6.4	-0.3	22.6	10.9	26.1	-38.7
Cn1nc(C(=O)OCC(=O)Nc2ccc(C(N)=O)cc2)c2ccccc2c1=O	.	-0.2	9.5	1.8	.	-2.3
CCN1C=C(Cc2ccccc2C)C2=C(C1)C(c1ccccc1C)C(C#N)=C(N)O2 (configuration not stated)	-3.1	0.3	-4.2	-3.6	18.6	-19.6
O=C(N/N=C/c1cc(Br)cc(Cl)c1O)c1ccc2c(c1)OCO2	5.5	257.3*	7.9	-9.2	.	12.9
O=C(C1CCCCC1)N1CCc2ccccc21	-1.5	-1.2	2.1	-13.6	24.9	-6.6
COc1ccc2sc(-c3ccc(N(C)C)cc3)c(C#CCCO)c2c1	.	?	2.5	-16.3	.	-25.3
CC[C@]12c3[nH]c4ccc(OC)cc4c3CCN1C(=O)C(CC(=O)NCCCOC)C[C@@H]2C(=O)N1CCN(C(=O)C2CC2)CC1 (some centres not stated)	.	-0.3	0.0	75.1*	.	-7.5
c1ccc(Cn2ncc3ccccc32)cc1	-10.2	-0.9	0.5	7.3	33.4	-33.5

Source: PubChem (several laboratories)
